Reference: PubChem BioAssay (NCI)
About 83,000 compounds went through this panel and 20% of them were active in at least one assay; those are over-represented in the sample as a whole.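 Each cell line was grown in a 96-well plate and treated with one concentration of compound for 48 hours. Values below 10 were considered active.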 A number with no mark means an inactive call. The source made the active and inactive calls.

tested on: NCI-H522 lung; assay: NCI-60 one-dose screen, 48 h (100 = growth as untreated, 0 = no growth, -100 = all killed); conditions: 10 µM unless noted

SMILES	growth
COc1cc2oc(-c3cccc(C(=O)Nc4cccc([N+](=O)[O-])c4)c3)cc(=O)c2c(OC)c1OC	-46% (active)
COc1cc2c(c(OC)c1OC)C(=O)CC(c1cccc(NC(=O)c3cc(N)ccc3Cl)c1)O2 (configuration not stated)	8.06% (active)
CCOC(=O)/C=C/c1cccc2c1C(=O)NC(C)(c1cc3cc(Cl)ccc3oc1=O)N2 (configuration not stated)	33.8%
CC(C)c1ccc2c(N)c(C(=O)Nc3cccc(C(F)(F)F)c3)sc2n1	48.8%
O=C(C1=CNC(=S)NC1c1ccc(O)cc1)c1cc2ccccc2oc1=O (configuration not stated)	90%
COc1cc(-c2cc(-c3cccc(OCC(=O)O)c3)[nH]c(=O)c2C#N)cc(OC)c1OC	104%
COc1cccc(-c2nc(Nc3ccc(S(N)(=O)=O)cc3)c3ccccc3n2)c1	23.9%
N#Cc1c(-c2ccc(Cl)cc2)nc2n[nH]c(-c3ccc(Cl)cc3)c2c1-c1ccc(C(F)(F)F)cc1	-14.8% (active)
CC12CC[C@@H]3[C@]4(C)COC(c5cn[nH]c5-c5ccc(Br)cc5)O[C@@H]4CC[C@@]3(C)[C@@H]1CC(C1=CCOC1=O)O2 (some centres not stated)	37.4%
CC1=C(C(=O)OCc2ccccc2)C(c2c(O)cc(O)cc2O)n2c(nc3ccccc32)N1 (configuration not stated)	1.19% (active)
COc1ccc2[nH]c(O)c(N=NC(=O)Cn3c(-c4ccccc4)nc4cc(C)ccc43)c2c1	57%
C=C1CC[C@@H]2[C@]3(C)COC(c4cn(-c5ccccc5)nc4-c4ccccc4)O[C@@H]3CC[C@@]2(C)[C@@H]1C/C=C1/C(=O)OC[C@H]1O (some centres not stated)	-88.1% (active)
